# Screening results deposited in PubChem BioAssay by National Center for Advancing Translational Sciences (NCATS).
# Shown are actives, neighbours in structure and some others; about 6.8% of the full set was active somewhere.
# KB-3-1 cytotox: kills parental KB-3-1 adenocarcinoma cells | Potency, µM (top dose mostly 46.1 µM), actives largely listed as cytotoxic | KB-3-1 viability, CellTiter-Glo ATP luminescence, 72 h | 1.4% of 400,000 active; also: nearly all actives have a fitted effect of over 60% in size
#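 Parental KB-3-1 viability, qHTS format: 72 h compound exposure, 37 °C; CellTiter-Glo; media-only wells and DMSO plates as controls; concentration-effect fits on corrected data.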
# MCF10A rerep: inducers of DNA re-replication in MCF 10A breast cells; Potency, µM (top dose mostly 46.1 µM), actives largely listed as activators; 2.9% of 350,000 active; MCF 10A DNA re-replication, Hoechst nuclear intensity, 48 h; also: nearly all actives have a fitted effect of over 50% in size
# KB-V1 MDR tox: KB-V1 MDR subline cytotoxicity. KB-V1 MDR cells viability, CellTiter-Glo, 72 h. Potency, µM (series often up to 46.1 µM), most hits filed as cytotoxic. 3.4% of 400,000 active. AID 1347076; also: nearly all actives have a fitted effect of over 60% in size
#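 KB-V1 MDR subline cells in DMEM (phenol-red free, 10% FBS) exposed to compounds in qHTS concentration series for 72 h at 37 degrees C. Viability read by CellTiter-Glo luminescence; concentration-effect curves fitted after normalization and correction.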
# PTAP TSG101 blk: blocks PTAP/TSG101 interaction to inhibit HIV-1 budding; Potency, µM (doses to about 115 µM), usual class: inhibitors; 340,000 tested, under 10 active; Q99816; Fluorescence polarization, FITC-PTAP peptide / Tsg101 binding; active = well fitted inhibition curve with a large enough effect in the main read-out, with a control signal flat, not every such curve was filed as active; inconclusive = small, poorly fitted or top-dose-only effect, or effect the other way, or a change in a side signal; inactive = no such curve, though single readings can be large or run the other way
# Target sequence (Q99816 whole entry, looked up): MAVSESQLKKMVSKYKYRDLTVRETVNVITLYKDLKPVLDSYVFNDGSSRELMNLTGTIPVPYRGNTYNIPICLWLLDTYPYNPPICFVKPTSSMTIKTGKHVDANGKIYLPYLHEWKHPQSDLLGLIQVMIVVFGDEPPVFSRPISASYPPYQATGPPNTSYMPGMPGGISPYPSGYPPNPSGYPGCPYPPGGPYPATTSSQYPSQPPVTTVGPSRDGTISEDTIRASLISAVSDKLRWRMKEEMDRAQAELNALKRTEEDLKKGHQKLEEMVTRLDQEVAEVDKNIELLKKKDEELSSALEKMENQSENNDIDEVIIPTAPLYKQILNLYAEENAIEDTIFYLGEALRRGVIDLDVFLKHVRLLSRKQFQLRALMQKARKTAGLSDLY
#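 Fluorescence polarization binding of Tsg101 binding domain (10 uM final) to FITC-labeled PTAP peptide (50 nM final) in HEPES pH 7.5 buffer with NaCl, Tween 20, EDTA, TCEP. Compounds added before peptide; binding 20 min at RT.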
# PINK1 expr mod: modulators of PINK1 expression; PINK1 immunofluorescence, high-content cytometry, 24 h; Potency, µM (titrated, usually from 76.6 µM), actives largely listed as activators; 0.2% of 410,000 active; AID 624263; active = well fitted activation curve with a large enough effect; inconclusive = small, poorly fitted or top-dose-only effect; cell line not stated here; also: nearly all actives have a fitted effect of over 65% in size
#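 Fluorescence from anti-PINK1 antibody, together with nuclear and cell stains, was scanned on a laser-scanning cytometer. Before staining, stable-line cells were incubated 24 hours with compounds at 5 concentrations; primary antibody 12 h at 10 degrees C.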
# SW480 rerep: induces DNA re-replication in SW480 colon adenocarcinoma cells. Potency, µM (series often up to 46.1 µM), usual class: activators. AID 624297. 1.8% of 340,000 active. SW480 DNA re-replication, Hoechst DNA content imaging, 48 h; also: nearly all actives have a fitted effect of over 55% in size
#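 DNA re-replication was detected as more nuclei of elevated Hoechst intensity after 48 hr exposure to compound (23 nL pinned per well of 250 cells).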
# A number is an active result; - = inactive; ? = inconclusive; . = no result given. Unless noted, calls follow the shape of the dose curve; as a rule, active = well fitted curve in the direction sought with a large enough effect; inconclusive = small, poorly fitted or top-dose-only effect, or another doubt; inactive = no such curve, though single readings can be large; an effect the other way counts as inactive or inconclusive.
SMILES,KB-3-1 cytotox,MCF10A rerep,KB-V1 MDR tox,PTAP TSG101 blk,PINK1 expr mod,SW480 rerep
COc1ccccc1CNC(=O)c1ccc2[nH]c(C)c(C)c2c1,.,.,.,.,-,.
NC(=O)c1nsc(C(=O)N(c2ccc(Cl)cc2)C(C(=O)NCC2CCCO2)c2cccs2)c1N (stereo not given),-,-,-,-,-,?
O=C(Nc1ccccc1N1CCCCC1)c1ccc([N+](=O)[O-])o1,?,?,?,-,-,?
Cc1ccc(S(=O)(=O)NCC(c2ccc(N(C)C)cc2)N2CCc3ccccc32)cc1C (stereo not given),-,.,-,.,-,.
O=C(Nc1ccc(C(F)(F)F)cc1)C1CCCN(c2cnccn2)C1 (stereo not given),.,.,.,.,-,.
COC(=O)C1=C(C)Nc2sc(C(N)=O)c(N)c2C1c1ccncc1 (stereo not given),-,?,-,-,-,23.1µM
C=CCn1c(Cc2cccc3ccccc23)n[nH]c1=S,-,-,18µM,-,-,?
COC(=O)Nc1nc2ccc(C(=O)c3ccccc3)cc2[nH]1,.,?,.,.,.,0.286µM
CCOC(=O)c1cnc(-n2nc(C)cc2C)nc1NC(C)c1ccccc1 (stereo not given),?,-,1µM,-,-,-
COc1ccc(-c2c[n+]3c(n2-c2ccc(C)cc2)CCCCC3)cc1,1.8µM,-,?,-,?,-
CO[C@H]1[C@H](NC(=O)c2ccsc2)c2ccccc2C12CCN(Cc1c(O)ccc3ccccc13)CC2,.,.,.,.,-,.
CCc1ccc(OCC(=O)N(Cc2ccc(Cl)cc2)C2CCS(=O)(=O)C2)cc1 (stereo not given),-,.,-,.,-,.
COc1ccc(O)c(C(=O)c2cc(SCC(=O)O)c3nc4sc5c(c4c(=O)n3c2)CCCC5)c1,-,-,-,-,-,-
CC(/C=C1\SC(=S)N(NC(=O)c2cccc(O)c2)C1=O)=C\c1ccccc1,-,12µM,?,-,?,-
Cc1cccc(S(=O)(=O)Nc2ccc(-c3cn4ccccc4n3)cc2)c1,-,-,23µM,-,-,-
Cc1ccc(-c2nnc(NC3CCCCC3)c3ccccc23)cc1S(=O)(=O)N1CCN(C)CC1,-,-,23µM,-,-,-
O=C(COc1ccc(C(=O)c2ccc(F)cc2)cc1)Nc1cccc(S(=O)(=O)N2CCOCC2)c1,-,-,12µM,-,-,-
CCOC(=O)C1C(=O)NC(SC)=C(C#N)C1c1ccccc1F (stereo not given),-,-,14.6µM,-,-,-
CNc1nc(N/N=C/c2cc3c(cc2[N+](=O)[O-])OCO3)nc(Nc2ccccc2)n1,-,?,16µM,-,-,-
COc1ccc(N2CCN(c3ncnc4c3cnn4-c3ccc(C)cc3C)CC2)cc1,-,-,4.61µM,-,-,-
COc1nc(N)nc(NC(=O)c2cccs2)c1N=O,-,21µM,-,-,-,5.2µM
CCN(CCCNC(=O)c1ccc(Sc2ccc(Cl)cc2)c(NC(C)=O)c1)c1ccccc1,.,.,.,.,-,.
Cc1ccccc1Cn1cc(CCC(=O)NCc2cccc(Br)c2)c2ccccc21,.,.,.,.,-,.
COc1cccc(/C=C(\C#N)C(=O)Nc2ccc(NC(C)=O)cc2)c1OC,.,.,.,.,-,.
COc1ccc(C2=Nn3c(nnc3-c3ccccc3C(F)(F)F)SC2)cc1OC1CCOC1 (stereo not given),?,-,-,-,-,-
SMILES,KB-3-1 cytotox,MCF10A rerep,KB-V1 MDR tox,PTAP TSG101 blk,PINK1 expr mod,SW480 rerep
COc1ccc(C(=O)Nc2c(C)ccc3nsnc23)cc1[N+](=O)[O-],-,-,15µM,-,-,-
Cc1ccc(/C=N/Nc2ccc3ccccc3n2)o1,-,-,8.2µM,-,-,?
Cc1ccccc1C(=O)N/N=C/c1ccc(Sc2ccccn2)o1,-,-,21µM,-,-,-
COc1ccc(N(CC(=O)Nc2cc(C)ccc2C)S(=O)(=O)c2c(C)noc2C)cc1,?,?,?,-,-,?
CCCNC1=C(N(C(C)=O)c2cccc(F)c2)C(=O)c2ccccc2C1=O,1.3µM,0.73µM,?,-,-,5.8µM
Cc1noc(C)c1-c1ccc2ncnc(NCc3cccs3)c2c1,.,.,.,.,-,.
Cc1cccn2c(=O)c3cc(C(=O)NCc4ccc(F)cc4)c(=N)n(CCCN4CCOCC4)c3nc12,-,?,-,-,-,8.2µM
Cc1nn(-c2ccccc2)c2c1N(CCCC(=O)NCc1ccccc1)C(=O)CS2,?,.,16.4µM,.,-,.
CNC[C@H](CC1CCCCC1)NC[C@H](Cc1ccccc1)NCCC12CC3CC(CC(C3)C1)C2,?,?,18µM,-,-,-
COc1ccccc1CNc1cc(C)nc2nc(-c3ccc(C)cc3)nn12,-,.,?,.,-,.
O=C(c1ccc(Cl)c(S(=O)(=O)NCc2ccccc2)c1)N1CCN(c2ccccn2)CC1,-,-,4.11µM,.,-,-
O=S(=O)(c1ccc(Cl)cc1)N1CCN(c2nc(-c3ccc(F)cc3)nc3cc(Cl)ccc23)CC1,.,.,.,.,-,.
O=C(Cc1ccc(Cl)cc1)Nc1cccc(S(=O)(=O)Nc2ccccc2F)c1,-,-,-,-,-,-
COc1ccc(NC(=O)CCSc2ccc3ccccc3n2)cc1,-,10.3µM,-,-,-,-
COc1ccc(C(=O)Nc2nc3ccccc3[nH]2)cc1,?,-,?,-,-,?
O=C(N/N=C/c1cc([N+](=O)[O-])ccc1O)C(O)(c1ccccc1)c1ccccc1,?,?,-,-,-,21µM
O=C(CCCn1c(=O)c2cccn2c2ccccc21)NCCc1ccc(Cl)cc1,.,.,.,.,-,.
COc1ccc(-c2nc3n(n2)C(c2ccc(OC)cc2)C(C(=O)Nc2cccnc2)=C(C)N3)cc1 (stereo not given),-,.,-,.,-,.
Cc1ccc(NC2=CC(=O)C(=O)c3ccccc32)cc1,?,?,16.4µM,-,-,5.8µM
CCOc1ccccc1NC(=O)c1cc(C(=O)c2cc(OC)ccc2O)coc1=N,-,?,12µM,-,-,-
COc1ccc(CNC(=O)N2CCN(c3cccc(Cl)c3)CC2)cc1OC,-,-,?,-,-,-
C=CCN(c1ccc(C(=O)Nc2ccc(C)c(C)c2)cc1)S(C)(=O)=O,-,-,21µM,-,-,-
O=C(CN(C1CC1)S(=O)(=O)c1ccc(S(=O)(=O)N2CCCCCC2)cc1)Nc1ccccc1,-,-,-,-,-,-
COc1cccc(/C=N/NC(=O)CN2CC(c3ccccc3)CC2=O)c1O (stereo not given),?,?,?,-,-,7.31µM
CCOC(=O)C1CCN(C(=O)Cn2ncc3c4ccccc4n(Cc4ccc(F)cc4)c3c2=O)CC1,-,.,-,.,-,.
O=C(OCn1ncc(Cl)c(Cl)c1=O)c1ccccc1Cl,3.66µM,5.8µM,?,-,-,7.31µM
CCC(=O)NC(=S)Nc1cccc(Cl)c1N1CCCCC1,?,?,-,-,-,11µM
